Compound activity from PubChem BioAssay.
D1 mod – D1 CRE-luciferase signal change, two-sided – cell-based, HEK293 D1, dopamine EC30, D1 allosteric modulator project, primary screen; D(1A) dopamine receptor (Homo sapiens), P21728; B-score at 10 µM; dopamine EC30 potentiation; actives deviate in either direction; AID 641, 2007; 5.9% of 58,000 active;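 active = luminescence count or its row- and column-corrected plate score outside the 99.7% band of the plate's sample wells, on either side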
DAT uptake mod – changed hDAT dopamine uptake under cocaine IC80, either direction, primary screen, cocaine antagonist project, cell-based, LLC-PK1 hDAT, [14C]-dopamine uptake, MLSMR. LLC-PK1 hDAT cells, [14C]-dopamine uptake with cocaine IC80; actives deviate in either direction. 1.3% of 110,000 active. B-score at 10 µM;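 active = Z score or B-score, a plate-position-corrected score, falls beyond the plate's 99.7% confidence bounds, in either direction; inactive = both scores lie inside the 99.7% bounds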;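 note: scored against the spread of the other compound wells on the same plate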
Target sequence (Q01959 whole entry, looked up): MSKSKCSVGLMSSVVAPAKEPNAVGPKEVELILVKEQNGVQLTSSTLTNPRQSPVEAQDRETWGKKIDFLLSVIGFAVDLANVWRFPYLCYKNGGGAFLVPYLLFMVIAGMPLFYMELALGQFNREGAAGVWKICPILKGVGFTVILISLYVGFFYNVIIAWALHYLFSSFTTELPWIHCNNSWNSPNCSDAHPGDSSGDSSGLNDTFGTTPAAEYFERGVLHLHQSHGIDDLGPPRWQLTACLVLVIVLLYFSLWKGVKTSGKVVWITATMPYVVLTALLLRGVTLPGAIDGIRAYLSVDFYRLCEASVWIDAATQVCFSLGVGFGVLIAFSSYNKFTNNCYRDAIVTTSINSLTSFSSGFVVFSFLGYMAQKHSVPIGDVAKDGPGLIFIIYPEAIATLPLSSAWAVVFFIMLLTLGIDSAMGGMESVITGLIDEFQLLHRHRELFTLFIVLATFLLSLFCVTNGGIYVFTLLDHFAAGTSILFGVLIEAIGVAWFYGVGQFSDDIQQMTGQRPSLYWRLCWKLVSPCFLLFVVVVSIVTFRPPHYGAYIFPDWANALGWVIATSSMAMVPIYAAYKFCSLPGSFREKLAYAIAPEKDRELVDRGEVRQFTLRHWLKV
BAP1 block – inhibitors of BAP1 deubiquitinase, primary screen, biochemical, Ub-AMC fluorescence, kinetic; Ubiquitin carboxyl-terminal hydrolase BAP1 (Homo sapiens), Q92560; calls only at 20 µM; AID 436, 2006; recombinant BAP1, Ub-AMC hydrolysis fluorescence kinetic; active compounds read low; 0.48% of 72,000 active;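 active = activity remaining at or below 50% of control, provided the compound also passes the data quality filters; inactive = the rest, including low values that fail the filters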;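 note: 100% = DMSO wells rate and 0% = substrate alone blank rate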
D1 mod confirm – D1 receptor positive allosteric modulators, retest, confirmation, cell-based, HEK293 D1, CRE-luciferase, duplicate. shares compounds with D1 mod. dopamine EC30 potentiation; active compounds read high. luminescence at 10 µM. 88% of 2,200 active. AID 642, 2007;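 active = luminescence in either of two replicates above the same-plate mean plus 3 SD of the low-dose dopamine control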
D1 ag no DA – D1 receptor agonism without dopamine, confirmation, mechanism study for D1 allosteric modulator project, cell-based, HEK293 D1, CRE-luciferase, secondary assay 1; shares compounds with D1 mod; luminescence, no dopamine; active compounds read high; luminescence at 10 µM; 0.8% of 1,900 active; AID 646, 2007; in the data active = luminescence above about 3900
Isoprot counter – isoproterenol response counter-screen activity for D1 modulators | shares compounds with D1 mod | HEK293 D1 CRE-luciferase, isoproterenol EC30 counter-screen; active compounds read high | luminescence at 10 µM | 63% of 2,200 active;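 active = luminescence in either replicate above plate mean of wells with a partly effective reference agonist dose plus 3 SD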;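 note: isoproterenol raises cAMP through native beta-adrenoceptor Gs so signal bypasses D1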
Numbers without * were called inactive; i = inactive; . = no result shown. The full list was thinned out, with hits kept by preference.

SMILES	D1 mod	DAT uptake mod	BAP1 block	D1 mod confirm	D1 ag no DA	Isoprot counter
CCOC(=O)CSc1nc2ncccc2[nH]1	.	.	i	.	.	.
COc1ccc2[nH]cc(CCNC(C)=O)c2c1	.	0.15	i	.	.	.
N#Cc1c(N)nc(SCC(=O)c2cc3ccccc3oc2=O)c(C#N)c1-c1cccs1	.	.	i	.	.	.
CCOc1ccc(-c2noc(CCC(=O)O)n2)cc1	.	0.034	i	.	.	.
C=CCNc1nc(N)c(C(=O)c2ccc3c(c2)OCO3)s1	18*	0.44	i	14852*	1788	4416*
O=C(Nc1sc2c(c1C(=O)NCc1cccnc1)CCCC2)c1ccco1	12*	0.49	i	17940*	1360	3988*
O=C(Cn1cnc2sc(-c3ccccc3)cc2c1=O)N1CCOCC1	-0.05	-0.5	.	.	.	.
COc1ccc(-c2noc(Cc3ccc(Cl)cc3)n2)cc1OC	.	-0.13	.	.	.	.
CCn1ccc(C(=O)Nc2ccc(N(C)C(C)=O)cc2)n1	2.4*	0.081	i	5156	1532	2508
CC(=O)c1ccc(NC(=O)c2ccccc2Cl)cc1	.	.	i	.	.	.
COc1cc(C2C(C(=O)OCCc3ccccc3)=C(C)NC3=C2C(=O)CCC3)cc(Cl)c1O (centres undefined)	.	.	i	.	.	.
O=C1C2CCCCC2C(=O)N1c1cccc2ccccc12 (centres undefined)	.	.	i	.	.	.
Cc1cc2nn(-c3ccccc3)nc2cc1NC(=O)COc1ccccc1	.	.	i	.	.	.
c1ccc2c(c1)nnn2Cc1nnc2sc(-c3ccncc3)nn12	0.17	0.048	i	.	.	.
O=C(CSc1nnc(COc2ccc(F)cc2)o1)N1c2ccccc2CCc2ccccc21	4*	-0.41	.	13460*	1676	2648
COc1cccc(NC(=O)c2ccccc2-c2nc(-c3ccccc3)no2)c1	-0.7	0.42	i	.	.	.
COC(C)(C)c1cc(C(C)(C)C)nc(N)n1	3.1*	-0.02	i	10892*	.	2772*
Cc1cc(C)n2nc(SC(C)C(=O)NCc3ccco3)nc2n1 (centres undefined)	7.1*	0.025	i	6820	1844	2388
N#Cc1nc(N2CCCC2)nc(N2CCCC2)n1	5.6*	-0.44	i	16648*	1396	5348*
CCOC(=O)c1sc(N)c(C(=O)OCC)c1COC(=O)C1CC(=O)N(Cc2ccco2)C1 (centres undefined)	6.1*	0.25	i	8580*	.	3336*
O=C(Oc1ccc2c(=O)c(Oc3ccccc3Br)c(C(F)(F)F)oc2c1)c1ccco1	.	.	i	.	.	.
CCn1nc(NC(=O)c2ccco2)c2cc3ccccc3nc21	14*	0.84	i	12332*	1428	3396*
CCCn1c2ccccc2c2nnc(SC(CC)C(=O)Nc3cc(C)on3)nc21 (centres undefined)	.	2.1	.	.	.	.
CCN(CC)S(=O)(=O)c1ccc(C(=O)Nc2nc3ccc4sc(C)nc4c3s2)cc1	.	.	i	.	.	.
CCOC(=O)CCn1c2nc(C)cc(C)c2c(=O)n1-c1ccccc1	2.2*	0.33	i	5272	1496	2412
SMILES	D1 mod	DAT uptake mod	BAP1 block	D1 mod confirm	D1 ag no DA	Isoprot counter
c1ccc(COCCOCCN2CCOCCOCCOCCOCCOCC2)cc1	.	.	i	.	.	.
COc1ccc(-c2noc(CSc3nnc(-c4ccncc4)n3-c3ccc(F)cc3)n2)cc1OC	4.6*	1.4	i	10824*	1596	2264
CCNc1sc(C(=O)c2cccs2)c(N)c1-c1nc2ccccc2s1	-0.003	1.1	i	.	.	.
C=CCn1c(N)cc(=O)nc1SCC(=O)NC(C)c1ccccc1 (centres undefined)	-0.98	-0.84	i	.	.	.
COC(=O)c1ccccc1NC(=O)CSc1nc2c(c(=O)n(C)c(=O)n2C)n1C	0.57	.	i	.	.	.
COc1ccc(OC)c(C2CC(=O)c3c([nH]c(C(=O)OC(C)C)c3C)C2)c1 (centres undefined)	2.8*	-0.12	i	9020*	2012	3796*
Cc1ccc(C)c(NS(=O)(=O)c2ccc(Cl)cc2[N+](=O)[O-])c1	.	.	i	.	.	.
COCCCNS(=O)(=O)c1ccc2c(c1)OCCO2	1.5	0.43	i	.	.	.
CCCCOc1nc(N)nc(-c2ccccc2)n1	15*	-0.67	i	19712*	1784	3520*
Oc1c(I)cc2oc3c(c2c1CNc1ccc(Br)cc1)CCCC3	.	.	i	.	.	.
CCN(CC)CCCNC(=O)c1cc2c(-c3ccc(Cl)cc3)nn(C)c2s1	-1.8	0.24	i	.	.	.
COc1ccc(CNC(=O)C2CC(=O)N(c3ccc(Cl)cc3)C2)cc1 (centres undefined)	.	.	i	.	.	.
O=C(Nc1cccc2ccccc12)c1ccc(S(=O)(=O)N2CCOCC2)cc1	.	.	i	.	.	.
Cc1ccccc1C(=O)Nc1sc2c(c1C(=O)N1CCC(C)CC1)CCC2	.	.	i	.	.	.
c1ccc(-n2c(SCc3ccncc3)nnc2-c2ccco2)cc1	10*	0.61	i	14488*	.	3300*
CC(=O)NC(=O)c1cc2ccccc2oc1=Nc1ccc(I)cc1	.	.	i	.	.	.
CC1CCc2nc(NCCO)nc(C(F)(F)F)c2C1 (centres undefined)	7.5*	-0.35	i	13160*	1232	3040*
COc1cc2c(cc1OC)-c1cc(NC3CCCCCCC3)nc(=O)n1CC2	7.6*	1.7	.	20716*	2740	17668*
CCCCOCC(O)Cn1cnc2ccccc21 (centres undefined)	.	.	i	.	.	.
O=C1c2cccc([N+](=O)[O-])c2C(=O)N1c1ccccn1	.	.	i	.	.	.
COc1ccc(-n2nc3cc(C)c(NC(=O)c4cccc([N+](=O)[O-])c4C)cc3n2)cc1	.	.	i	.	.	.
CCOC(=O)c1sc2nc(N3CCOCC3)c3c(c2c1N)CCCC3	1.2	0.34	.	.	.	.
N#Cc1c(-c2ccccc2)cc(C2CC2)nc1N	25*	-0.0069	i	29052*	1688	5036*
O=S1(=O)C=C(SCCN2CCCCC2)c2ccccc21	0.1	-0.053	i	.	.	.
CCOc1ccccc1C(=O)Nc1ccc(N2CCOCC2)cc1	.	.	i	.	.	.
CCOc1cc2[nH]c(=O)n(CCCN3CCCC3=O)c(=O)c2cc1OCC	2.7*	0.075	i	6760*	.	2644
O=C(Nc1ccc(NC(=O)c2ccc(-c3cccc([N+](=O)[O-])c3)o2)cc1)c1ccco1	.	.	i	.	.	.
COc1ccc(-c2nc(C(N)=O)c3[nH]c(=O)n(-c4ccccc4OC)c3n2)c(OC)c1	1.1	0.18	i	.	.	.
